Compounds without any hit were thinned out: in the full panel of roughly 83,000, 20% have a hit.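 Testing used 96-well plates and a 48-hour single-concentration exposure. Example: -40 means 40% of the starting cells died.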 Calls of active or inactive are those of the source. Rule for the calls: active = growth percent below 10; inactive = the rest.
Each compound was assayed on SF-268 CNS (assay: NCI-60 one-dose screen, 48 h (100 = growth as untreated, 0 = no growth, -100 = all killed)). Details: 10 µM.

Structure (SMILES) | growth
Cc1cccc2cc(-c3cc(-c4ccccc4)nc(=S)[nH]3)c(Cl)nc12 | 112% (inactive)
Cc1ccc(/C=C(\C#N)n2nnc3c(F)cccc32)cc1 | 24.3% (inactive)
COc1ccc2nc(Cl)c(-c3cc(-c4ccccc4)nc(=S)[nH]3)cc2c1 | 67.9% (inactive)
Cc1ccc(C(=O)Nc2ccc(-n3c(C)nc4c(cnn4-c4ccccc4)c3=O)cc2)cc1 | 96.3% (inactive)
Cc1ccc(-c2ccc(SCC(=O)Nc3ccc(Cl)c(C(F)(F)F)c3)nn2)cc1 | 38.6% (inactive)
O=C(COc1ccc(NC(=O)Nc2ccc(Cl)cc2)cc1)N=Nc1c(O)[nH]c2ccc([N+](=O)[O-])cc12 | 19.5% (inactive)
Cc1nn(-c2ccccc2)c2ncn(CC(=O)N/N=C/c3c[nH]c4ccccc34)c(=O)c12 | 73.5% (inactive)
S=c1nc(-c2ccccc2)cc(-c2cc3ccccc3nc2Cl)[nH]1 | 70.5% (inactive)
Cc1ccc(C(=O)NCCCNc2nc(Nc3ccc(N4CCN(C)CC4)cc3)nc3ccsc23)cc1 | 60.4% (inactive)
COc1ccc2nc(Cl)c(-c3cc(-c4ccccc4)nc(N)n3)cc2c1 | 58.8% (inactive)
COc1cc(Cn2c(C(F)(F)F)cc3c(Cl)ncnc32)ccn1 | -11% (active)
O=C1CCC(N2Cc3c(NCc4ccc(-c5ccccc5)cc4)cccc3C2=O)C(=O)N1 (centres undefined) | 68.1% (inactive)
O=c1nc(-c2ccccc2)cc(-c2cc3ccccc3nc2Cl)[nH]1 | 38.2% (inactive)
Cc1nc2c(cnn2-c2ccccc2)c(=O)n1-c1ccc(NC(=O)c2ccc(F)cc2)cc1 | 88.9% (inactive)
